Source: PubChem BioAssay
KB-3-1 cytotox – KB-3-1 parental cell cytotoxicity | KB-3-1 viability, CellTiter-Glo ATP luminescence, 72 h | Potency, µM (top dose mostly 46.1 µM), actives largely listed as cytotoxic | hit rate 1.4% among 400,000; also: nearly all actives have a fitted effect of over 60% in size
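Here the drug-naive KB-3-1 line serves as comparator for MDR sub-line selectivity; cells received compound titrations, 72 h at 37 °C, then CellTiter-Glo readout.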
KB-V1 MDR tox – KB-V1 MDR subline cytotoxicity. KB-V1 MDR cells viability, CellTiter-Glo, 72 h. hit rate 3.4% among 400,000. Potency, µM (series often up to 46.1 µM), hits mostly cytotoxic; also: nearly all actives have a fitted effect of over 60% in size
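Cytotoxicity via CellTiter-Glo luminescence after 72 h compound exposure at 37 degrees C. Cells: drug-selected KB-V1 line, DMEM phenol-red free plus 10% FBS. Compounds tested at multiple concentrations; normalized data fitted to concentration-effect curves.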
ATXN2 expr inh – reduces ATXN2 reporter expression in HEK-293 cells. AID 1745845. Potency, µM (top dose mostly 57 µM), hits mostly inhibitors. HEK-293 ATXN2-luciferase reporter, luminescence, 24 h. hit rate 0.72% among 360,000; also: nearly all actives have a fitted effect of over 55% in size
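ATXN2-luciferase reporter cells (luciferase flanked by upstream and downstream ATXN2 gene portions) were treated 24 h at 37 °C with compounds at up to 57 uM. SteadyGlo luminescence gave expression; GF-AFC fluorescence gave viability.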
HT1080 IDH1KD tx – kills HT-1080 cells with IDH1 knockdown. HT-1080 IDH1 knockdown viability, ATP luminescence, 48 h. Potency, µM (series often up to 46.1 µM), hits mostly cytotoxic. hit rate 2% among 360,000
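Knockdown cells (IDH1KD HT-1080) received compounds 2 h after plating at 750 cells/well and were kept 48 h at 37 °C in 5% FBS RPMI. A CellTiter-Glo luminescence read gave % activity for curve fitting.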
HT1080-NT tox – kills 2HG-producing HT-1080-NT fibrosarcoma cells; HT-1080-NT fibrosarcoma viability, CellTiter-Glo ATP luminescence, 48 h; Potency, µM (highest dose often 46.1 µM), most hits filed as cytotoxic; AID 686970; hit rate 1.6% among 360,000;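 also: NT is the 2HG producing partner of a matched IDH1 knockdown line; nearly all actives have a fitted effect of over 55% in size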
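Viability by CellTiter-Glo luminescence after 48 h compound exposure at 37C of HT-1080-NT cells (750/well, RPMI, 5% FBS). % activity scaled between DMSO wells and medium-only wells, then curve-fitted and categorized by curve class.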
ATXN viability – reduces viability in counter-screen for ATXN expression inhibitors | S2 cells (HEK-293 line with an ATXN2-luciferase reporter) viability, CellTiter-Fluor protease fluorescence, 24 h | Potency, µM (doses to about 56.7 µM), usual class: cytotoxic | hit rate 0.49% among 400,000 | AID 651635; also: nearly all actives have a fitted effect of over 40% in size
Hits are given with their value; – = inactive; ? = inconclusive; · = not tested or not shown; [ ] = dose if it differs, or a comment. Only some compounds are listed: those with a hit (about 6.2% of all), similar ones and a draw of the others. Calls follow the shape of the dose curve; as a rule, active = well fitted curve in the direction sought with a large enough effect; inconclusive = small, poorly fitted or top-dose-only effect, or another doubt; inactive = no such curve, though single readings can be large; an effect the other way counts as inactive or inconclusive.

SMILES	KB-3-1 cytotox	KB-V1 MDR tox	ATXN2 expr inh	HT1080 IDH1KD tx	HT1080-NT tox	ATXN viability
CCN(CC(=O)Nc1ccc(OC)cc1)C(=O)c1oc2c(Cl)cccc2c1C	–	–	–	–	–	–
Oc1ccc(C=NNC(=S)Nc2ccccc2)nc1	16µM	–	·	4.6µM	?	–
c1ccc(-c2noc(-c3ccc4c(c3)OCO4)n2)nc1	4.61µM	4.11µM	?	2.51µM	1.78µM	–
Cc1cc(CCCOc2c(C)cc(-c3noc(C(F)(F)F)n3)cc2C)on1	·	·	–	·	·	–
COc1ccc(C(=O)Nc2ccncc2)cc1[N+](=O)[O-]	–	–	–	–	–	–
FC(F)(F)c1nc2nc(Cl)c(Cl)nc2[nH]1	?	–	·	–	–	?
Cc1cc(=O)c2ccccc2n1CC(=O)NCc1ccccc1	–	4.61µM	–	–	–	–
CCN1C(=O)C(Cc2nc3ccccc3c(=O)n2-c2ccccc2)c2ccccc21 (centres undefined)	–	4.11µM	–	–	–	–
COc1ccc(NC(=O)C(=O)NCCc2csc(-c3ccc(Cl)cc3)n2)cc1OC	–	–	–	·	·	–
Cc1ccc(NC(=O)CSc2nc3ccccc3n2CC(=O)N(C)C2CCCCC2)cc1C	–	–	–	·	·	?
CC(C)CNC(=O)c1cccc(NC(=O)c2ccco2)c1	–	–	–	–	–	–
COc1ccc2c(c1)[nH]c1c(=O)n(CC3CCCO3)cnc12 (centres undefined)	–	20.6µM	–	–	–	–
CC(O)(COc1ccccc1)c1ccc2c(c1)CN(Cc1cccc3ncccc13)CCO2 (centres undefined)	·	·	·	·	·	–
CC1(C)N=C(N)N=C(N)N1c1ccc(Oc2ccc(Cl)cc2)c(Cl)c1	0.73µM	–	?	1.3µM	2.3µM	?
Cc1cc(=O)n(Cc2ccccc2)c2ccccc12	–	–	·	–	–	–
CCCc1ccc(C2Sc3ccccc3NC3=C2C(=O)c2ccccc23)cc1 (centres undefined)	?	–	?	·	·	·
Nc1ccc(/C=C/c2ccnc3ccccc23)cc1[N+](=O)[O-]	–	–	·	·	·	·
Cc1ccc(S(=O)(=O)N2CCCCC2CCNC(=O)C(=O)Nc2ccccc2F)cc1 (centres undefined)	7.3µM	5.8µM	–	–	–	–
COC(=O)Cn1c(=O)n(CCc2ccccc2)c(=O)c2c3c(sc21)CCCC3	–	20.6µM	–	?	–	–
CC12CCC(=O)C=C1CCC1C2CCC2(C)C(c3csc(N)n3)CCC12 (centres undefined)	?	21µM	?	?	?	?
CCCc1cc(=O)[nH]c(SCCc2ccccc2)n1	?	16µM	·	–	–	–
Cc1cc([N+](=O)[O-])nn1CCCC(=O)O	–	?	–	–	–	–
COc1ccc(NC(=O)C(=O)N/N=C\c2ccc(CNC(=O)C(=O)Nc3ccc(C)c(C)c3)o2)c(OC)c1	13µM	?	–	–	–	?
C=C1NN(CC#N)C(=O)N1c1ccc(OCc2ccccc2)cc1	–	–	·	·	·	·
Cc1ccc(CNC(=O)CCCCn2c(=O)[nH]c3ccsc3c2=O)cc1	–	–	·	–	–	–
SMILES	KB-3-1 cytotox	KB-V1 MDR tox	ATXN2 expr inh	HT1080 IDH1KD tx	HT1080-NT tox	ATXN viability
CCC(C(=O)N1CCN(c2ccccc2)CC1)n1nc(C)n2c(cc3sccc32)c1=O (centres undefined)	18µM	?	·	·	·	·
Cc1cccc(N(CC(=O)Nc2ccccc2-c2ccccc2)S(=O)(=O)c2ccccc2)c1C	?	21µM	–	–	–	–
CC1(C)Oc2ccc3ccc(=O)oc3c2C[C@H]1O[C@@H]1O[C@H](CO)[C@@H](O)[C@H](O)[C@H]1O	–	–	–	–	–	–
CCOC(=O)N1CCN(C(=O)c2ccc(N(Cc3ccc(Cl)cc3)S(C)(=O)=O)cc2)CC1	–	–	?	–	–	?
O=C(c1ccccc1)N1N=C(c2ccccc2)CC1c1ccc2nccnc2c1 (centres undefined)	–	7.31µM	–	–	–	–
COc1ccc(NS(=O)(=O)c2cc(-c3cnc(C4CC4)o3)ccc2C)cc1	13µM	?	·	20.6µM	?	?
CCn1cc(C(=O)NCC(C)C)c(=O)c2cc(F)c(N3CCN(C(=O)c4ccco4)CC3)cc21	–	16.4µM	–	–	–	–
CC(=O)Nc1ccc(OCc2ccc(S(=O)(=O)Cc3ccccc3)cc2)cc1	–	?	·	–	–	–
COc1ccc(C(=O)Nc2oc(-c3ccccc3)c(-c3ccccc3)c2C#N)cc1	?	?	–	?	–	–
CC(C)(C)c1ccc(C(=O)C[n+]2ccc(Cl)c3ccc(Cl)cc32)cc1	0.26µM	?	·	·	·	·
COCCC(=O)N1CCc2ccc(NC(=O)c3ccc(C(F)(F)F)cc3)cc2C1	–	–	–	–	?	–
COc1cccc(C2C(C(=O)Nc3cccnc3)=C(C)Nc3nc(SCc4ccccc4)nn32)c1 (centres undefined)	–	–	–	·	·	–
CN1C=CC2=C(C#N)C(N)C(C#N)(C#N)C(c3ccccc3)C2C1 (centres undefined)	–	15µM	–	–	–	–
Cc1nn(-c2ccccn2)c2c1-c1nc(N3CCOCC3)ncc1CC2	?	18µM	–	–	–	–
CCn1ccc2cc(S(=O)(=O)N3CCC(C(=O)NCCc4ccc(SC)cc4)CC3)ccc21	–	–	–	·	·	–
O=c1[nH]c(=O)n(-c2ccccc2)c2c1C(C(F)(F)F)(C(F)(F)F)N=C(CCC1CCCCC1)N2	–	5.17µM	–	–	–	–
O=C(N/N=C1\CCc2ccccc21)c1ccccc1O	–	21µM	?	?	?	–
Clc1ccccc1/C=C/c1nc(-c2ccccn2)no1	–	–	5.01µM	–	–	–
CC1(C)S[C@@H]2[C@H](NC(=O)[C@H](N)c3ccccc3)C(=O)N2[C@H]1C(=O)OCOC(=O)[C@@H]1N2C(=O)C[C@H]2S(=O)(=O)C1(C)C	·	·	·	·	·	–
O=C(COC(=O)c1ccccc1Oc1ccccc1)Nc1ccc(Br)cc1	·	·	·	–	–	·
Cc1ccccc1NC(=O)c1nc(S(=O)(=O)Cc2ccccc2F)ncc1Cl	?	–	·	·	·	·
CN(C)c1ccc(N=Nc2nccs2)cc1	–	–	·	–	–	10µM
CN(C)c1ccc(CNC(=O)C2CCN(c3nnc(-n4cccc4)s3)CC2)cc1	–	–	–	·	·	–
O=C(C[n+]1csc2ccccc21)c1ccc(I)cc1	–	–	·	·	·	·
Cc1ccc(C(=O)/C=C\C(=O)c2ccc(C)cc2)cc1	–	–	–	?	–	–
